From publication PMC10668032, “Altered binding affinity of SIX1-Q177R correlates with enhanced WNT5A and WNT pathway effector expression in Wilms tumor”
Over roughly 33,000 sequences, “e-score” has its median near -0.05; the highest 2% begin near 0.38. The list comes from a sample in which the highest values are over-represented; it also holds similar and randomly drawn sequences.

The sequences below were run against T1, SIX1-Q177R homeodomain (human, UniProt Q15475 108-198, Q177R) (assay: universal protein binding microarray; Universal all-10-mer PBM (8x60K, AMADID 030236), 300 nM GST-tagged protein, Alexa Fluor 488 anti-GST; buffer, salt, pH and temperature not stated (as in Berger); high values mean tight binding). Conditions: protein: ivt; tags: N-terminal GST; dsDNA, one strand shown.
T1 sequence: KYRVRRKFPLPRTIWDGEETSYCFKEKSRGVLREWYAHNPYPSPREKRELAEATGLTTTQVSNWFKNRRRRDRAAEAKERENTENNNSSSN
Outline: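 Binding was expressed as 8-mer E-scores calculated with the Universal PBM Analysis Suite. The GST-tagged homeodomains, made by in vitro transcription/translation, were applied in duplicate at 300 nM final concentration to universal 'all 10-mer' protein binding microarrays (8×60K format).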

| Sequence | binding signal [E-score] |
| --- | --- |
| ATGGAGTG | 0.274 ± 0.0146 |
| GCACGACA | 0.2099 ± 0.000516 |
| CCTACCCC | 0.227 ± 0.00219 |
| ACCCGGAC | 0.171 ± 0.0263 |
| ACACGAGC | 0.3292 ± 0.0011 |
| CCCCCCTC | 0.163 ± 0.0311 |
| TAACACCA | 0.477 ± 0.00686 |
| GATCACAC | 0.324 ± 0.0116 |
| GAGTGTGA | 0.29 ± 0.0218 |
| GTATCCAA | 0.292 ± 0.0191 |
| GTGTCCAA | 0.419 ± 0.0151 |
| ACTACCCG | 0.204 ± 0.0121 |
| CCCCAAGC | 0.228 ± 0.0222 |
| ACGTAATC | 0.186 ± 0.0139 |
| ACACTCCT | 0.391 ± 0.0158 |
| ACCGAAGT | 0.167 ± 0.0104 |
| GCAAACAC | 0.351 ± 0.00619 |
| CGGGTAAC | 0.2 ± 0.000757 |
| GAGTCACC | 0.157 ± 0.0094 |
| ACCCCCAA | 0.312 ± 0.0125 |
| CAGGGTAC | 0.162 ± 0.0178 |
| GGCAACAC | 0.4138 ± 0.00188 |
| ACCCTTAG | 0.172 ± 0.00692 |
| GGGGTAAA | 0.29 ± 0.0101 |
| CAGTGTAA | 0.42 ± 0.0273 |

| Sequence | binding signal [E-score] |
| --- | --- |
| CACGACTC | 0.304 ± 0.00378 |
| AACAGTGT | 0.323 ± 0.0244 |
| ACACCCAT | 0.458 ± 0.00543 |
| GTATCAGA | 0.284 ± 0.0131 |
| ACGACACA | 0.273 ± 0.0776 |
| CGAAACAC | 0.339 ± 0.0288 |
| AAGCACCA | 0.24 ± 0.00412 |
| ACCCCAGC | 0.235 ± 0.0628 |
| GGAGTGCA | 0.17 ± 0.0126 |
| AAGGATAC | 0.275 ± 0.00871 |
| GTCGTGTA | 0.438 ± 0.00933 |
| CAGGTGTA | 0.464 ± 0.00823 |
| AACACCTA | 0.444 ± 0.00846 |
| CTTCTACC | 0.203 ± 0.0258 |
| TAGCTACA | 0.209 ± 0.0332 |
| CCCCCAAG | 0.227 ± 0.0377 |
| ACACCAGT | 0.48 ± 0.008 |
| GGAGTAAC | 0.157 ± 0.0575 |
| GTGTGAGA | 0.291 ± 0.0156 |
| CACCTTCA | 0.241 ± 0.0302 |
| AGTTGGGG | 0.16 ± 0.00841 |
| ACAATACA | 0.194 ± 0.0158 |
| GGAAACAC | 0.374 ± 0.004 |
| ACCTACCC | 0.252 ± 0.0152 |
| CACTATAG | 0.192 ± 0.0146 |

| Sequence | binding signal [E-score] |
| --- | --- |
| ATCGACCC | 0.163 ± 0.0642 |
| ACTCCGGC | 0.233 ± 0.0256 |
| GGGGGTAA | 0.354 ± 0.0195 |
| AGGTGTCC | 0.464 ± 0.0052 |
| ACGGGGTG | 0.338 ± 0.0174 |
| ACCCCGGT | 0.298 ± 0.00305 |
| GAACACTA | 0.356 ± 0.0123 |
| CTCCCGAC | 0.1532 ± 0.000212 |
| ATGTGTAC | 0.23 ± 0.0242 |
| CACGCGTG | 0.317 ± 0.0193 |
| AATTACAC | 0.433 ± 0.0394 |
| CACCTAGC | 0.168 ± 0.00559 |
| ACCCGTGC | 0.1616 ± 0.000424 |
| GACACCTA | 0.463 ± 0.00697 |
| ATTGCGTG | 0.183 ± 0.0294 |
| GGATACTA | 0.152 ± 0.0189 |
| CTGACACC | 0.4913 ± 0.00298 |
| CGCCACCC | 0.19 ± 0.0435 |
| AACGACAC | 0.4466 ± 0.00332 |
| ACCCGCGA | 0.239 ± 0.0203 |
| GTGTGTGA | 0.229 ± 0.0436 |
| CCCCTAAG | 0.172 ± 0.0119 |
| CACGACGG | 0.182 ± 0.0214 |
| ACCAACGA | 0.187 ± 0.00325 |
| ACGGGGTA | 0.233 ± 0.00738 |

| Sequence | binding signal [E-score] |
| --- | --- |
| CCCGATGA | 0.16 ± 0.00231 |
| ACACTTGG | 0.329 ± 0.018 |
| AACACGGA | 0.372 ± 0.0198 |
| AACACTCA | 0.3999 ± 0.00301 |
| GTCGAGTA | 0.1983 ± 0.00156 |
| ACTCCACA | 0.206 ± 0.00721 |
| CCTTATAA | 0.179 ± 0.0218 |
| GTCTACAC | 0.42 ± 0.0105 |
| CCCCGACA | 0.324 ± 0.012 |
| TAAGGGTA | 0.163 ± 0.0467 |
| ATGGGGTG | 0.342 ± 0.0155 |
| ACACGAGA | 0.352 ± 0.0163 |
| CACGACCA | 0.227 ± 0.0193 |
| AGGCAGGA | 0.158 ± 0.0089 |
| ACCCCACT | 0.207 ± 0.00426 |
| GTGTAAAA | 0.401 ± 0.049 |
| ACACCAGG | 0.472 ± 0.00716 |
| ATAACTCC | 0.181 ± 0.0433 |
| ACCCTCCC | 0.211 ± 0.0163 |
| AAGGGGGT | 0.293 ± 0.0313 |
| CTGTGTCA | 0.256 ± 0.066 |
| CACTACAG | 0.196 ± 0.0315 |
| AGTGTCAC | 0.45 ± 0.00611 |
| GGATCCCC | 0.298 ± 0.0202 |
| GGGGGTTA | 0.293 ± 0.0288 |

| Sequence | binding signal [E-score] |
| --- | --- |
| ATGACACA | 0.275 ± 0.0196 |
| CCCGGGTC | 0.335 ± 0.0417 |
| CGTGGTGC | 0.187 ± 0.0118 |
| CACAGGAG | 0.168 ± 0.00689 |
| CCCCCGGG | 0.195 ± 0.00105 |
| ACACCCGC | 0.4623 ± 0.00219 |
| CAGGTGTC | 0.474 ± 0.0095 |
| AGGGCGTG | 0.169 ± 0.0301 |
| CCTCGACA | 0.218 ± 0.00226 |
| CGGTGAGA | 0.177 ± 0.0168 |
| AGGGTGTA | 0.475 ± 0.00846 |
| AGTCACAC | 0.326 ± 0.0101 |
| ATACCTAG | 0.196 ± 0.0172 |
| ACTAGCAC | 0.194 ± 0.00984 |
| ACGGTGTA | 0.4693 ± 0.00139 |
| GTAGTACA | 0.277 ± 0.0241 |
| CACCGAAC | 0.335 ± 0.0128 |
| CACTCCCG | 0.1824 ± 0.000608 |
| CCCCATGA | 0.151 ± 0.00929 |
| CACCAGCC | 0.239 ± 0.0131 |
| ACCCAAGT | 0.157 ± 0.00998 |
| GGGAGTTA | 0.2077 ± 0.00099 |
| CCGTGTGC | 0.215 ± 0.0507 |
| GCACCCGA | 0.235 ± 0.00309 |
| ATCCACAC | 0.297 ± 0.0245 |

| Sequence | binding signal [E-score] |
| --- | --- |
| CGACACTC | 0.437 ± 0.00883 |
| GCACTACA | 0.171 ± 0.00501 |
| GCGGTGTA | 0.4849 ± 0.00132 |
| ACGTGTTC | 0.3144 ± 0.00304 |
| GTATCAAA | 0.159 ± 0.0425 |
| AACGGTGC | 0.184 ± 0.0227 |
| GGGTGCAC | 0.28 ± 0.022 |
| CACTCCGC | 0.256 ± 0.00576 |
| ACCTGGAG | 0.222 ± 0.0157 |
| ACACTTAC | 0.378 ± 0.013 |
| ATATGGTG | 0.245 ± 0.0104 |
| GCACCCAC | 0.194 ± 0.0207 |
| GACTCCCC | 0.161 ± 0.0189 |
| AGTGTGAA | 0.276 ± 0.021 |
| GGTGCATA | 0.195 ± 0.0199 |
| ACCCTCTC | 0.164 ± 0.0166 |
| AAGAGGTG | 0.368 ± 0.00802 |
| AATACCCC | 0.185 ± 0.00616 |
| CCCTGCAG | 0.185 ± 0.0216 |
| ACCTACAC | 0.4302 ± 0.00419 |
| ACACAGAT | 0.167 ± 0.0587 |
| ATAACACC | 0.479 ± 0.0087 |
| CACCGGTG | 0.418 ± 0.0109 |
| CACTCTAC | 0.291 ± 0.0135 |
| GTGTAACA | 0.445 ± 0.00891 |

| Sequence | binding signal [E-score] |
| --- | --- |
| ATCGGGCA | 0.195 ± 0.0164 |
| ACACAAAG | 0.236 ± 0.0826 |
| ACACGCGC | 0.363 ± 0.0139 |
| GACACCAC | 0.489 ± 0.00507 |
| CATCAGCG | 0.153 ± 0.0322 |
| ACCCGATC | 0.253 ± 0.057 |
| ACCCCATC | 0.245 ± 0.00929 |
| GACACTCC | 0.43377 ± 0.000417 |
| CCGTGCTC | 0.226 ± 0.0264 |
| GGGATACA | 0.234 ± 0.00449 |
| ACCCCCTG | 0.328 ± 0.0317 |
| GTATCCTA | 0.187 ± 0.00559 |
| ACACGGGA | 0.411 ± 0.00748 |
| ACGTGTCG | 0.383 ± 0.00518 |
| TGGGTACA | 0.29 ± 0.00578 |
| GATACACC | 0.469 ± 0.00549 |
| AGCACCAC | 0.272 ± 0.00962 |
| CACACATG | 0.165 ± 0.0245 |
| CCCCCATA | 0.192 ± 0.0334 |
| GGGGGTCA | 0.313 ± 0.0364 |
| GAGCGACA | 0.185 ± 0.0595 |
| GTAGGGTA | 0.193 ± 0.0286 |
